Source: PubChem BioAssay (EPA / NIEHS)
Calls of active or inactive are those of the source. The calls were made as follows: active = hit-call score of the fitted dose curve at least 0.9, where 1 is the maximum; inactive = score below 0.9.

Assay: CCTE_Padilla_ZF_Score.General: CCTE's 144 Hour Post-fertilization zebrafish Assay Score for General Malformation, Padilla Lab (AID 2284411)
Protocol: CCTE_Padilla_ZF_Phenotype_Score is a whole embryo, multiplexed assay using zebrafish ova exposed for 144 hours post fertilization on a 96-well plate.CCTE_Padilla_ZF_Score.General is one of one assay component(s) measured or calculated from the CCTE_Padilla_ZF_Phenotype_Score assay. It is designed to make measurements of zebrafish development as detected with brightfield microscopy of developing zebrafish embryos.Data from the assay component CCTE_Padilla_ZF_Score.General was analyzed into 1 assay endpoints. This assay endpoint, CCTE_Padilla_ZF_Score.General, was analyzed in the positive analysis fitting direction relative to DMSO as the negative control and baseline of activity. Using a type of viability reporter, gain-of-signal activity can be used to understand changes in developmentals as they relate to the whole embryo. To generalize the intended target to other relatable targets, this assay endpoint is annotated to the zebrafish development intended target family, where the subfamily is embryonic morphogenesis.
Zebrafish husbandry: Wild type adult zebrafish (Danio rerio; undefined outbred stock obtained from Aquatic Research Organisms, Hampton, NH, 03842) were housed in an AAALAC-approved animal facility at 28C with a 14:10 h light: dark cycle (lights on at 08:30 h). Adult fish (2-3 females per male; density = 15-20 adults per tank) were kept in one of several 9-liter (L) flow-through colony tanks (Aquaneering Inc., San Diego, CA). All adults in a colony tank were placed in a 2 L (static) breeding tank (Aquatic Habitats, Apopka, FL) one hour prior to light onset. Typically, adults from two to three colony tanks were mated on the same day. Two hours after light onset the adults were returned to the colony tank. All embryos were gathered from each breeder tank, pooled, and placed in a 28C water bath for 2 h, followed by two washes with 0.06% bleach (v/v) in 10% Hanks' Balanced Salt Solution (13.7 mM NaCl 0.54 mM KCl, 25 uM Na2HPO4, 130 uM CaCl2 100 um MgSO4 and 420 um NaHCO3,), hereafter referred to as Hanks' solution, for 5 min in order to remove any residual bacteria or fungi. Immediately following washing, the embryos were examined, and healthy embryos were separated from dead or unfertilized eggs and moved into fresh Hanks'. Chemical exposures: Zebrafish embryos were exposed in 96-well plates. Between 6- and 8-hours post fertilization (hpf), healthy embryos (with chorions) were transferred, one embryo per well, into 96 well (0.5 mL) microtiter plates (Cell Culture-Treated, Flat-Bottom Microplate 96 well [Corning Costar, Kennebunk, ME; Cat 09-761-145]) filled with 200 uL of Hanks' solution. A random number generator was used to assign the order in which the rows of embryos were plated in 96 well plates each week. After plating, the embryos were dosed with 0.8 uL of the chemical dosing solution then immediately sealed with AlumaSeal II (Excel Scientific Inc, Victorville, CA) to prevent volatilization of the chemicals, and then placed in a leakproof secondary container. These containers were placed in an incubator maintained on a 14:10 h light: dark cycle at 26C for rearing. On 5 dpf, live larvae were gently moved out of the plate with test chemicals and into a new 96 well mesh plate (Millipore Corp., Bedford, MA) with just the Hanks' solution. Once within the mesh well plate, the animals were rinsed with 400 uL of fresh Hanks' three times, and then the plates were covered with a non-adhesive material (Microseal A, BioRad, Hercules, CA), plate lid added, and then plate sides wrapped in Parafilm (PM992, Bermis Company, Neenah, WI), and returned to the incubator. […]

| SMILES | outcome | AC50 |
| --- | --- | --- |
| CC1=CC(C)C(C=O)C(C)C1 (centres undefined) (tested in a mixture with another compound) | inactive | – |
| CC(=O)CCC=C(C)CCC=C(C)C | inactive | – |
| CCOC(=O)C=Cc1ccccc1 | inactive | – |
| O=C(O)C(F)(F)OC(F)(F)C(F)(F)OC(F)(F)C(F)(F)C(F)(F)C(F)(F)F | – | 81.3 µM (active) |
| C=C(C)C(=O)OCCC(F)(F)C(F)(F)C(F)(F)C(F)(F)C(F)(F)C(F)(F)C(F)(F)C(F)(F)F | inactive | – |
| O=S(=O)(O)C(F)(F)C(F)(F)OC(F)(F)C(F)(F)F | inactive | – |
| CCCCCCCCCC(=O)OCC | inactive | – |
| CCC(=O)OC/C=C(\C)CCC=C(C)C | – | 27.3 µM (active) |
| C=C1CC[C@H]2O[C@]2(C)CC[C@@H]2[C@@H]1CC2(C)C | – | 65.4 µM (active) |
| CCCCCCCCCCCCS | inactive | – |
| O=C(O)C(F)(F)C(F)(F)C(F)(F)C(F)(F)C(F)(F)C(F)(F)C(F)(F)C(F)F | inactive | – |
| C=C(F)C(=O)OC(C(F)(F)F)C(F)(F)F | inactive | – |
| OCC(F)(OC(F)(F)C(F)(OC(F)(F)C(F)(F)C(F)(F)F)C(F)(F)F)C(F)(F)F (centres undefined) | inactive | – |
| CCOC(=O)CCCCCCCCC(=O)OCC | inactive | – |
